Assay outcomes (PubChem BioAssay)
Sm TGR block = blocks Schistosoma mansoni thioredoxin glutathione reductase; Q962Y6; purified TGR, DTNB reduction, TNB absorbance 405 nm; Potency, µM (titrated, usually from 114 µM), usual class: inhibitors; actives 3% (n = 360,000); also: nearly all actives have a fitted effect of over 60% in size
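TGR 20 nM + NADPH 100 uM (dispensed conc.), cpd preinc 15 min RT; start with NADPH (500 uM addition) then DTNB (15 mM addition). Kinetic TNB absorbance, 405 nm filter. Four-parameter Hill fit across titration.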
AmpC inh detg = inhibitors of E. coli AmpC beta-lactamase with detergent; P00811; AmpC hydrolysis of nitrocefin, absorbance 480 nm, 0.01% Triton; Potency, µM (series often up to 114 µM), usual class: inhibitors; actives 0.041% (n = 370,000); AID 485294; also: nearly all actives have a fitted effect of over 25% in size
Target sequence (P00811 whole entry, looked up): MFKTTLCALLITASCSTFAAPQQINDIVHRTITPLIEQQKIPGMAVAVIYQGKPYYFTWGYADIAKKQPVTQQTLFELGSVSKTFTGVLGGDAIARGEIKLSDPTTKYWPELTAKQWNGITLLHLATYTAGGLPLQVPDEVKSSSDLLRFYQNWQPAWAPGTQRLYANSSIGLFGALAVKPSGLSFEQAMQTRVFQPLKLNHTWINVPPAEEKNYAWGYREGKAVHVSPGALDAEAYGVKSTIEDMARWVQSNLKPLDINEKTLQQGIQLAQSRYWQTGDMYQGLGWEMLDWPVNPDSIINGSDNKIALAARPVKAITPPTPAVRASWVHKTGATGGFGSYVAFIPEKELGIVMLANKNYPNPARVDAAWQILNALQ
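20 mM phosphate pH 7.0 + 0.01% (detergent screen) or 0.0001% Triton X-100; 5.3 nM AmpC reagent; cpd preinc 15 min RT; nitrocefin (800 uM stock) to start; A480 q20 s × 4 min; Activity was normalised to no-enzyme and no-compound control wells.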
AmpC inh no detg = inhibitors of E. coli AmpC beta-lactamase without detergent. AmpC nitrocefin hydrolysis, absorbance 480 nm, 0.0001% Triton. Potency, µM (titrated, usually from 57.1 µM), most hits filed as inhibitors. actives 0.52% (n = 330,000); also: nearly all actives have a fitted effect of over 20% in size
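20 mM phosphate pH 7.0 + 0.01% (detergent screen) or 0.0001% Triton X-100; 5.3 nM AmpC reagent; cpd preinc 15 min RT; nitrocefin (800 uM stock) to start; A480 q20 s × 4 min; Activity was normalised to no-enzyme and no-compound control wells.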
Numbers stand for hits; - = inactive; ? = inconclusive; . = no result shown. Most compounds without a hit are left out; they make up all but 3.3% or so of the library. Calls follow the shape of the dose curve; as a rule, active = well fitted curve in the direction sought with a large enough effect; inconclusive = small, poorly fitted or top-dose-only effect, or another doubt; inactive = no such curve, though single readings can be large; an effect the other way counts as inactive or inconclusive.

SMILES | Sm TGR block | AmpC inh detg | AmpC inh no detg
Cc1ccn2c(C(=O)CSc3ccc(Cl)cc3)c(C)nc2c1 | - | - | 0.316µM
COc1ccc(NC(=O)c2cccc(-n3c(C)ccc3C)c2)c(OC)c1 | - | - | ?
CCCNC(C)C(=O)Nc1ccccc1C (stereo not given) | - | - | -
CCOc1ccc(CN(CCc2ccc3c(c2)OCO3)Cc2cc(OC)c(OC)cc2OC)cc1 | - | - | .
O=C(Nc1ccccc1)c1ccc2nc(-c3ccco3)c(-c3ccco3)nc2c1 | 3.2µM | - | -
CCOc1cc(CNc2ccc(O)cc2)cc(Br)c1OCc1ccccc1 | - | - | .
CC[C@]1(c2ccccc2)C(=O)N(C(=O)OC)N1C(=O)OC | 2.24µM | ? | -
COc1ccccc1N=Nc1ccc(O)c2ncccc12 | - | - | -
O=[N+]([O-])c1c(Nc2cccc(O)c2)cc(Cl)c2nonc12 | 0.355µM | - | -
Cc1nn(CC(=O)Nc2ccc(Cl)cc2)c(=O)c2cc(-c3ccccc3)nn12 | - | - | -
COc1ccc2nc(SCC(=O)N3CC(=O)Nc4ccccc43)c(C#N)cc2c1 | - | ? | -
COc1ccc(S(=O)(=O)Nc2cccc(C(C)=O)c2)cc1Br | . | - | -
Cc1ccccc1-c1nc(CS(=O)CC(=O)NCc2ccc3c(c2)OCO3)c(C)o1 (stereo not given) | ? | - | -
O=C(c1cc2cc(F)ccc2[nH]1)N1CCN(C(=O)c2ccco2)CC1 | 40µM | - | -
COc1cc(OC)cc(C(=O)NNC(=O)CCNS(=O)(=O)c2ccc(Br)cc2)c1 | . | . | -
COc1ccccc1CC(=O)Nc1ccc(S(=O)(=O)N2CC(C)CC(C)C2)cc1 (stereo not given) | - | - | -
CS(=O)(=O)N(CCC#N)Cc1ccc(/C=C2\C(=O)Nc3ccccc32)o1 | - | ? | -
CCCCOc1ccc(-c2nnn(CC(=O)NCCc3c[nH]c4ccccc34)n2)cc1 | - | - | 0.28µM
COc1cccc(Nc2cc(N3CCOCC3)c3nonc3c2[N+](=O)[O-])c1 | - | ? | -
COC(=O)c1ccccc1NC(=O)C1CCN(S(C)(=O)=O)CC1 | - | - | 0.16µM
O=C1COc2ccc(C(=O)COC(=O)c3ncc(Cl)c(Cl)c3Cl)cc2N1 | 50µM | - | -
S=C1NCN(Cc2cccnc2)CN1c1cccc2ccccc12 | - | - | -
COC(=O)C1=C(C)N(Cc2ccco2)C(=O)N[C@H]1c1cccc(C(F)(F)F)c1 | ? | - | -
O=C(CSc1oc(-c2ccco2)nc1S(=O)(=O)c1ccc(Cl)cc1)Nc1ccc(F)cc1 | ? | - | .
COc1ccc(NS(=O)(=O)c2cccc(C(=O)NCc3cccnc3)c2)cc1 | - | ? | -
SMILES | Sm TGR block | AmpC inh detg | AmpC inh no detg
Cc1cc(S(=O)(=O)ON2C(=O)c3ccccc3C2=O)ccc1F | 0.79µM | 45µM | -
COc1ccc(S(=O)(=O)N2CCOCC2)c2ccccc12 | - | - | -
Cc1ccc2c(c1)NC(=O)C(CC(=O)NCCCN1CCCC1)O2 (stereo not given) | - | - | -
COc1ccc(C2CC(=O)C(CS(=O)(=O)c3ccccc3)C(=O)C2)cc1 (stereo not given) | 1µM | - | -
Cc1ccc2scc(N3CCCC(C)C3)c(=O)c2c1 (stereo not given) | - | - | .
O=C(NCc1ccco1)C1CCN(S(=O)(=O)N2CCOCC2)CC1 | 50.1µM | - | -
Cc1occc1C(=O)N/N=C/C1=C(N2CCOCC2)C(=C\c2ccc(Cl)cc2Cl)/CC1 | - | - | -
Cc1cccc(N2C(=O)C(Cl)=C(N3CCOCC3)C2=O)c1 | 40µM | - | -
O=C(NCc1nnc(SCC(=O)N2CCN(c3ccccc3)CC2)o1)c1c(F)cccc1F | - | - | -
Cc1cc(C)c(C(=O)COc2cccnc2[N+](=O)[O-])cc1C | 16µM | - | -
CCc1nc(NC(=O)c2sc(C)nc2C)sc1C(=O)OC | - | - | -
COc1cc(OC)cc(C(=O)NC(C)CCc2ccccc2)c1 (stereo not given) | - | - | -
CCn1c(=S)sc2c(=O)n(CC(=O)Nc3ccc(C(C)=O)cc3)c(C)nc21 | - | - | -
O=C1C(=O)N(Cc2cccs2)c2ccccc21 | - | - | -
O=C(N/N=C/c1ccco1)C1CC(=O)N(c2ccccc2)C1 (stereo not given) | - | ? | -
Cc1ccc(N=Nc2ccc(O)c3ncccc23)cc1 | - | - | -
CCOC(=O)C1CCN(C(C(=O)NC2CCCCC2)c2ccc(OC)cc2)CC1 (stereo not given) | - | ? | -
